PubChem BioAssay (EPA / NIEHS)
Activity calls are given as the source filed them. Rule for the calls: active = hit-call score of the fitted dose curve at least 0.9, where 1 is the maximum; inactive = score below 0.9.

How the values were obtained:
Conditions in all cases: mRNA level, 48 h; actives raise or lower the signal
[1] = read-out: Cytochrome P450 4A22 (Homo sapiens) (UniProt Q5TCH4); experiment: LTEA_HepaRG_CYP4A22: Life Technologies and Expression Analysis (LTEA) Assay for Cytochrome P450 4A22 (CYP4A22) using HepaRG (AID 2283495)
How it was run: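 Cryopreserved HepaRG cells, plated and cultured 48 h, then switched to serum-free induction medium and treated 48 h (duplicates, up to 100 uM, half-log steps, 0.5% DMSO). Expression change of CYP4A22 was fitted bidirectionally against vehicle.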

[2] = read-out: Cytochrome P450 7A1 (Homo sapiens) (UniProt P22680); experiment: LTEA_HepaRG_CYP7A1: Life Technologies and Expression Analysis (LTEA) Assay for Cytochrome P450 7A1 (CYP7A1) using HepaRG (AID 2283496)
How it was run: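 HepaRG cells plated 48 h, then switched to serum-free induction medium and exposed in duplicate for 48 h to 8-point half-log series from 100 uM in 0.5% DMSO. CYP7A1 mRNA by qRT-PCR (TaqMan), normalized to ACTB/GAPDH/POLR2A; bidirectional fit versus DMSO.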

[3] = read-out: Glutathione S-Transferase (GSTA2), GSTA2 (gene 2939); experiment: LTEA_HepaRG_GSTA2: Life Technologies and Expression Analysis (LTEA) Assay for Glutathione S-Transferase (GSTA2) using HepaRG (AID 2283497)
How it was run: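 HepaRG, 48 h dosing, 8-pt half-log CRC from 100 uM, 0.5% DMSO vehicle, n=2; RNA → Fluidigm TaqMan qRT-PCR; GSTA2 vs ACTB/GAPDH/POLR2A; gain/loss fit vs DMSO.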

[4] = read-out: Glutamate-cysteine ligase catalytic (GCLC), GCLC (gene 2729); experiment: LTEA_HepaRG_GCLC: Life Technologies and Expression Analysis (LTEA) Assay for Glutamate-cysteine ligase catalytic (GCLC) using HepaRG (AID 2283498)
How it was run: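 Read-out is GCLC transcript level by Fluidigm-based TaqMan qRT-PCR, normalized to three housekeeping genes and fitted in both directions relative to 0.5% DMSO. Human HepaRG cells received chemicals for 48 h, up to 100 uM.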

[5] = read-out: growth arrest and DNA damage 45 (GADD45G), GADD45G (gene 10912); experiment: LTEA_HepaRG_GADD45G: Life Technologies and Expression Analysis (LTEA) Assay for growth arrest and DNA damage 45 (GADD45G) using HepaRG (AID 2283499)
How it was run: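 Human hepatic HepaRG line treated 48 h with chemicals (eight concentrations, half-log steps from 100 uM); transcript induction or repression of GADD45G scored by qRT-PCR versus DMSO vehicle.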

[6] = read-out: Glutamate-cysteine ligase regulatory (GCLM), GCLM (gene 2730); experiment: LTEA_HepaRG_GCLM: Life Technologies and Expression Analysis (LTEA) Assay for Glutamate-cysteine ligase regulatory (GCLM) using HepaRG (AID 2283500)
How it was run: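 Cells were plated, cultured 48 h, switched to serum-free induction medium, then dosed in duplicate for 48 h at eight half-log concentrations up to 100 uM. RNA was then profiled by qRT-PCR; gain or loss versus DMSO was fitted.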

[7] = read-out: Glutathione S-transferase M3 (GSTM3), GSTM3 (gene 2947); experiment: LTEA_HepaRG_GSTM3: Life Technologies and Expression Analysis (LTEA) Assay for Glutathione S-transferase M3 (GSTM3) using HepaRG (AID 2283501)
How it was run: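 Changes in GSTM3 expression, an oxidative-stress marker, were scored by bidirectional curve fitting against 0.5% DMSO vehicle. Human HepaRG cultures received chemicals for 48 h in duplicate, highest concentration 100 uM with half-log dilutions.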

[8] = read-out: Heat shock 70 kDa protein 1 (HSPA1A), gene 3303; experiment: LTEA_HepaRG_HSPA1A: Life Technologies and Expression Analysis (LTEA) Assay for Heat shock 70 kDa protein 1 (HSPA1A) using HepaRG (AID 2283502)
How it was run: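 Readout is HSPA1A transcript level by microfluidic qRT-PCR, normalized to three housekeeping genes and analysed for gain or loss of signal relative to 0.5% DMSO. Human HepaRG cultures received test chemicals for 48 h at up to 100 uM.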

[9] = read-out: Hypoxia-inducible factor 1-alpha (Homo sapiens) (UniProt Q16665); experiment: LTEA_HepaRG_HIF1A: Life Technologies and Expression Analysis (LTEA) Assay for Hypoxia-inducible factor 1 (HIF1A) Trancription factor using HepaRG (AID 2283503)
How it was run: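 Differentiated HepaRG cells in serum-free induction medium exposed 48 h, in duplicate, to 8-point half-log series from 100 uM in 0.5% DMSO. HIF1A mRNA measured by TaqMan qRT-PCR, normalized to ACTB/GAPDH/POLR2A, fitted bidirectionally versus DMSO.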

[10] = read-out: 3-Hydroxy-3-Methylglutaryl-CoA Synthase 2 (HMGCS2), HMGCS2 (gene 3158); experiment: LTEA_HepaRG_HMGCS2: Life Technologies and Expression Analysis (LTEA) Assay for 3-Hydroxy-3-Methylglutaryl-CoA Synthase 2 (HMGCS2) using HepaRG (AID 2283504)
How it was run: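 Expression of HMGCS2 in human HepaRG liver cells is measured by qRT-PCR 48 h after dosing (highest 100 uM, half-log series, 0.5% DMSO). Values come from bidirectional concentration-response fitting with DMSO as baseline.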

HGF (gene 3082) = experiment: LTEA_HepaRG_HGF: Life Technologies and Expression Analysis (LTEA) Assay for Hepatocyte Growth Facto (HGF) using HepaRG (AID 2283505)
How it was run: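 Gain or loss of HGF mRNA in human HepaRG liver cells after 48 h chemical exposure; eight concentrations up to 100 uM with 0.5% DMSO vehicle, quantified by TaqMan qRT-PCR.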

[11] = read-out: Insulin Like Growth Factor 1 (IGF1), IGF1 (gene 3479); experiment: LTEA_HepaRG_IGF1: Life Technologies and Expression Analysis (LTEA) Assay for Insulin Like Growth Factor 1 (IGF1) using HepaRG (AID 2283506)
How it was run: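 HepaRG, plated 48 h, then switched to serum-free induction media; test chemical 8-pt half-log from 100 uM (0.5% DMSO), duplicate, 48 h. Lysis in RLT, TaqMan qRT-PCR, norm. ACTB/GAPDH/POLR2A. Bidirectional fit vs DMSO.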

[12] = read-out: Intercellular Adhesion Molecule 1 (ICAM1), ICAM1 (gene 3383); experiment: LTEA_HepaRG_ICAM1: Life Technologies and Expression Analysis (LTEA) Assay for Intercellular Adhesion Molecule 1 (ICAM1) using HepaRG (AID 2283507)
How it was run: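 Gain or loss of transcript in HepaRG hepatic cells is quantified by qRT-PCR after 48 h chemical exposure (up to 100 uM, half-log steps), with DMSO as baseline.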

[13] = read-out: Insulin-like growth factor-binding protein 1 (IGFBP1), IGFBP1 (gene 3484); experiment: LTEA_HepaRG_IGFBP1: Life Technologies and Expression Analysis (LTEA) Assay for Insulin-like growth factor-binding protein 1 (IGFBP1) using HepaRG (AID 2283508)
How it was run: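 mRNA induction or loss was quantified by qRT-PCR after 48 h chemical exposure of human HepaRG cells, with 0.5% DMSO as vehicle and baseline. Concentration-response over eight points up to 100 uM.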

[14] = read-out: Interleukin 6 (IL6), IL6 (gene 3569); experiment: LTEA_HepaRG_IL6: Life Technologies and Expression Analysis (LTEA) Assay for Interleukin 6 (IL6) using HepaRG (AID 2283509)
How it was run: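 HepaRG, ~100,000 cells/well, 48 h pre-culture; serum-free induction medium; cmpd 8-pt half-log from 100 uM, 0.5% DMSO, duplicate, 48 h. Lysis in RLT, TaqMan qRT-PCR; gain or loss vs DMSO.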

[15] = read-out: Interleukin 6 Receptor (IL6R), IL6R (gene 3570); experiment: LTEA_HepaRG_IL6R: Life Technologies and Expression Analysis (LTEA) Assay for Interleukin 6 Receptor (IL6R) using HepaRG (AID 2283510);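 for AC50: differentiated human HepaRG liver cells in serum-free induction medium; TaqMan qRT-PCR signal normalized to ACTB GAPDH and POLR2A housekeeping genes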
How it was run: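 Readout is IL6R transcript level by TaqMan qRT-PCR, normalized to three housekeeping genes and fitted bidirectionally against 0.5% DMSO controls. Human HepaRG cells received chemicals for 48 h in serum-free induction medium, highest concentration 100 uM.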

[16] = read-out: Potassium channel subfamily K member 1 (KCNK1), KCNK1 (gene 3775); experiment: LTEA_HepaRG_KCNK1: Life Technologies and Expression Analysis (LTEA) Assay for Potassium channel subfamily K member 1 (KCNK1) using HepaRG (AID 2283511)
How it was run: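 Gain or loss of KCNK1 mRNA is the read-out, quantified by qRT-PCR against three housekeeping genes after 48 h chemical treatment of human HepaRG liver cells. Concentrations ran from 100 uM downward in half-log steps, vehicle 0.5% DMSO.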

[17] = read-out: Keratin 19 (KRT19), KRT19 (gene 3880); experiment: LTEA_HepaRG_KRT19: Life Technologies and Expression Analysis (LTEA) Assay for Keratin 19 (KRT19) using HepaRG (AID 2283512)
How it was run: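 Gene-expression endpoint in the human liver line HepaRG after 48 h exposure to up to 100 uM test chemical with 0.5% DMSO vehicle; KRT19 mRNA by qRT-PCR, analyzed bidirectionally versus DMSO.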

[18] = read-out: JUN Transcription Factor, JUN (gene 3725); experiment: LTEA_HepaRG_JUN: Life Technologies and Expression Analysis (LTEA) Assay for JUN Transcription Factor using HepaRG (AID 2283513)
How it was run: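 Cells plated 48 h, medium switched to serum-free induction medium, then dosed 48 h (100 uM top, half-log dilutions, 0.5% DMSO). RNA isolated; JUN measured by qRT-PCR against three housekeeping genes; gain or loss fitted relative to DMSO.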

[19] = read-out: Lipase C (LIPC), LIPC (gene 3990); experiment: LTEA_HepaRG_LIPC: Life Technologies and Expression Analysis (LTEA) Assay for Lipase C (LIPC) using HepaRG (AID 2283514)
How it was run: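 Read-out is LIPC transcript level by TaqMan qRT-PCR, normalized to three housekeeping genes, after 48 h chemical treatment of human HepaRG liver cells. Curves span eight concentrations topping at 100 uM; activity in either direction scored relative to 0.5% DMSO.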

Measured: AC50

Chain of Hypoxia-inducible factor 1-alpha (Homo sapiens) (Q16665 whole entry, looked up): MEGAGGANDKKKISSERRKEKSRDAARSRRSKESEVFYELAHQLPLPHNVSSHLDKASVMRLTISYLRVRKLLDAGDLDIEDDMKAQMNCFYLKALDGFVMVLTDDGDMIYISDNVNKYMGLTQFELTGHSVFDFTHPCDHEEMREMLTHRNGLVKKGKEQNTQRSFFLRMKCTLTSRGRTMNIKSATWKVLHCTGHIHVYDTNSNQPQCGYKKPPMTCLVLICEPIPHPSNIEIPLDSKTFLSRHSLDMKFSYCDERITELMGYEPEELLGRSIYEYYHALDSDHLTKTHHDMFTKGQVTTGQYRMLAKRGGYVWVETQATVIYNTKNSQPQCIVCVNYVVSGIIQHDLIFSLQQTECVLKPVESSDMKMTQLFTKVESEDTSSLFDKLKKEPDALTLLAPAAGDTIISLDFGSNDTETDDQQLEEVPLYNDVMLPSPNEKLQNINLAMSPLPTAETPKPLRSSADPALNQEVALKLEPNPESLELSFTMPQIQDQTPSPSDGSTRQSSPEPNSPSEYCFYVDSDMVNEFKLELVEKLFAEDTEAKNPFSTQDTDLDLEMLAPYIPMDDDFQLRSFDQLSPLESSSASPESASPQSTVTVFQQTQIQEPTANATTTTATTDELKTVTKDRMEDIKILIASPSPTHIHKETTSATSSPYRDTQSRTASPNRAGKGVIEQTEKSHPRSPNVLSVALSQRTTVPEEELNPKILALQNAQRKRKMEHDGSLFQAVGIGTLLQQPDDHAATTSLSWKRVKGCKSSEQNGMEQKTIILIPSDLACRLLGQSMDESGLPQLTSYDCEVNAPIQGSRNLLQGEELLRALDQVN

CC1=CC(=O)/C(=C(/C)O)C(=O)O1
inactive: all assays above

CC(O)CC(C)(C)O (configuration not stated)
inactive: all assays above

OCCO
not listed: [1] | [2]
inactive: all other assays above

Cc1c2ccccc2c(C)c2c1ccc1ccccc12
active: [1] 51.9 µM | [2] 65.9 µM | [3] 39.4 µM | [6] 50 µM | [9] 90.9 µM | [10] 52.5 µM | HGF (gene 3082) 63.3 µM | [12] 82.1 µM | [13] 70.3 µM | [14] 83 µM | [15] 13.5 µM | [17] 13.3 µM | [19] 30.6 µM
inactive: [4] | [5] | [7] | [16] | [18]

Clc1cc(Cl)c2c(c1)N=C1CCCCCN1C2
active: [11] 5.03 µM | [13] 15.5 µM
inactive: all other assays above

CC(=O)N1CCN(c2ccc(OC[C@H]3CO[C@](Cn4ccnc4)(c4ccc(Cl)cc4Cl)O3)cc2)CC1
active: [2] 12.9 µM | [3] 11.3 µM | [4] 65.5 µM | [6] 88.7 µM | [7] 22.7 µM | [8] 79.5 µM | [10] 12.4 µM | [11] 12.4 µM | [12] 26.6 µM | [13] 15.1 µM | [14] 31.2 µM | [15] 13.9 µM | [17] 12.2 µM | [18] 50 µM | [19] 18.3 µM
inactive: [5]

O=C(OCCCCCCOC(=O)c1ccccc1)c1ccccc1
inactive: all assays above

NCc1cccc(C2CCN(C(=O)c3ccc(C#Cc4ccccc4F)o3)CC2)c1
active: [1] 81 µM | [2] 86.3 µM | [3] 78.9 µM | [10] 93.8 µM | HGF (gene 3082) 79.5 µM | [15] 82.5 µM | [17] 9.92 µM | [19] 76.6 µM
inactive: all other assays above
